Measured values reported in PubChem BioAssay AID1159580 (chemical genetic matrix, 2015).
Where “and” joins values, the source holds several entries; their conditions need not be identical. Equal entries are not always repeated. About 2,000 (36%) of roughly 5,500 compounds were called active. About 18% were inconclusive and are not listed. Cut-off read from the data, not from the text of the source: active = normalized growth mostly below about 0.91 (no sharp cut-off); inconclusive = no clear call, values can overlap the other calls; inactive = mostly above about 0.92. The list shows a part of the results.

Assay: chemical genetic growth profiling, strain panel (AID 1159580);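 note: tested at 20 µM; growth read once vehicle control cultures reached saturation at 30 °C; 1 = growth at the plate median or of vehicle wells; lower values mean less growth of the strain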
Conditions: S. cerevisiae deletion strains, growth OD
[1] = locus YAL040C, strain CLN3, hits give low values
[2] = locus YCL061C, strain MRC1 (second series), hits give low values
[3] = locus YDR150W, strain NUM1, hits give low values
[4] = locus YDR363W, strain ESC2, hits give low values
[5] = locus YER002W, strain NOP16, hits give low values
[6] = locus YGR078C, strain PAC10, hits give low values
[7] = locus YGR229C, strain SMI1, hits give low values
[8] = locus YNL128W, strain TEP1, hits give low values
[9] = locus YNL175C, strain NOP13, hits give low values
[10] = locus YNL197C, strain WHI3, hits give low values
[11] = locus YNL224C, strain SQS1, hits give low values
[12] = locus YOR083W, strain WHI5 (second series), hits give low values
[13] = locus YPL241C, strain CIN2, hits give low values
[14] = locus YMR263W, strain SAP30, hits give low values
[15] = locus YMR307W, strain GAS1, hits give low values
[16] = locus YHR030C, strain SLT2, hits give low values
[17] = locus YHR079C, strain IRE1, hits give low values
[18] = locus YJL095W, strain BCK1, hits give low values
[19] = locus YJR066W, strain TOR1, hits give low values
[20] = locus YLR113W, strain HOG1, hits give low values
[21] = locus YNL183C, strain NPR1, hits give low values
[22] = locus YOR231W, strain MKK1, hits give low values
[23] = locus YPL256C, strain CLN2, hits give low values

Measured: normalized growth

COc1cc2nc(N3CC=[N+](C(=O)c4ccco4)CC3)nc(N)c2cc1OC
inactive: [1] 1.02 | [2] 1 | [3] 1 | [4] 1.01 | [5] 1.01 | [6] 1.01 | [7] 1.01 | [8] 1 | locus YNL153C, strain GIM3, hits give low values 0.978 | [9] 0.998 | [10] 1.01 | [11] 1.06 | [12] 1.01 | [13] 1

COc1cc2nc(N3CCN(C(=O)OCc4ccccc4)C(C(=O)NC(C)(C)C)C3)nc(N)c2cc1OC (stereo not given)
active: [5] 1.14 [resistant]
inactive: [1] 0.999 | [2] 0.984 | [3] 0.997 | [4] 0.967 | [6] 1.01 | [14] 0.993 | [15] 0.989 | [8] 1.08 | [9] 1.02 | [10] 1.03 | [11] 1.03 | locus YNL322C, strain KRE1, hits give low values 0.985 | [12] 1.07 | [13] 0.991

COc1cc2nc(N3CCN(C(=O)C4COc5ccccc5O4)CC3)nc(N)c2cc1OC (stereo not given)
inactive: [1] 0.982 | [2] 0.985 | [4] 1.07 | [5] 1.01 | [6] 0.986 | [16] 1.03 | [17] 0.981 | [18] 0.983 | [19] 0.968 | [20] 0.999 | [14] 1.01 | [8] 1.01 | [9] 0.99 | [21] 0.939 | [10] 0.947 | [11] 1.01 | [12] 0.988 | [22] 0.983 | [23] 0.988

CC(C)=CC1C(C(=O)OCc2cccc(Oc3ccccc3)c2)C1(C)C (stereo not given)
inactive: locus YAL021C, strain ccr4, hits give low values 1.01 | locus YAL026C, strain drs2, hits give low values 1.02 | locus YAL030W, strain snc1, hits give low values 1.01 | locus YBL061C, strain skt5, hits give low values 1.01 | locus YBR009C, strain hhf1, hits give low values 1.01 | locus YBR021W, strain FUR4, hits give low values 0.998 | locus YBR023C, strain chs3, hits give low values 1.01 | locus YBR171W, strain sec66, hits give low values 1.02 | locus YBR229C, strain ROT2, hits give low values 0.947 | locus YBR231C, strain swc5, hits give low values 0.994 | locus YBR279W, strain paf1, hits give low values 1 | locus YCL011C, strain gbp2, hits give low values 1.01 | locus YCL016C, strain dcc1, hits give low values 1.01 | locus YCL029C, strain bik1, hits give low values 0.972 | locus YCL069W, strain vba3, hits give low values 1.01 | locus YCR088W, strain abp1, hits give low values 1.01 | locus YDL005C, strain med2, hits give low values 1.01 | locus YDL035C, strain GPR1, hits give low values 0.965 | locus YDL040C, strain nat1, hits give low values 1 | locus YDL074C, strain BRE1, hits give low values 1.01 | locus YDL101C, strain DUN1, hits give low values 0.997 | locus YDL185W, strain tfp1, hits give low values 0.968 | locus YDL192W, strain arf1, hits give low values 0.987 | locus YDR001C, strain nth1, hits give low values 1.01 | locus YDR069C, strain doa4, hits give low values 0.99 | locus YDR101C, strain arx1, hits give low values 0.967 | locus YDR137W, strain rgp1, hits give low values 0.993 | [3] 0.993 | locus YDR159W, strain sac3, hits give low values 1.02 | locus YDR162C, strain NBP2, hits give low values 0.964 | locus YDR195W, strain ref2 0.98 | locus YDR297W, strain sur2, hits give low values 1 | locus YDR318W, strain mcm21, hits give low values 0.986 | locus YDR334W, strain swr1, hits give low values 1.01 | locus YDR335W, strain msn5, hits give low values 1.02 | locus YDR388W, hits give low values 0.983 | locus YDR392W, strain spt3, hits give low values 1.02 | locus YDR502C, strain sam2, hits give low values 0.992 | locus YEL003W, strain gim4, hits give low values 1.01 | locus YEL037C, strain rad23, hits give low values 1.01 | locus YEL061C, strain CIN8 (second series), hits give low values 1.01 | locus YEL061C, strain CIN8, hits give low values 0.995 | locus YER015W, strain faa2, hits give low values 1.01 | locus YER016W, strain bim1, hits give low values 1.01 | locus YER110C, hits give low values 0.978 | locus YER111C, strain swi4, hits give low values 1.01 | locus YER155C, strain BEM2 (second series), hits give low values 1.02 | locus YER155C, strain BEM2, hits give low values 0.998 | locus YER167W, strain BCK2, hits give low values 0.99 | locus YFR010W, strain ubp6, hits give low values 0.997 | locus YGL078C, strain dbp3, hits give low values 0.987 | locus YGL086W, strain mad1, hits give low values 0.996 | locus YGL167C, strain pmr1, hits give low values 1.02 | locus YGL173C, strain kem1, hits give low values 1 | locus YGL227W, strain vid30, hits give low values 1.01 | locus YGL240W, strain doc1, hits give low values 1.03 | locus YGL248W, strain PDE1, hits give low values 1.01 | locus YGL253W, strain hxk2, hits give low values 1.01 | [6] 1.01 | locus YGR135W, strain pre9, hits give low values 0.982 | [7] 0.99 | locus YGR252W, strain gcn5, hits give low values 0.991 | locus YHR013C, strain ard1, hits give low values 1.01 | locus YHR027C, strain rpn1, hits give low values 1.01 | [16] 0.987 and 0.975 | locus YHR079C, strain IRE1 (second series), hits give low values 0.99 | [17] 0.979 | locus YHR094C, strain hxt1, hits give low values 0.988 | locus YHR129C, strain ARP1, hits give low values 0.991 | locus YHR142W, strain chs7, hits give low values 1 | locus YHR200W, strain rpn10, hits give low values 0.976 | locus YIL066C, strain RNR3, hits give low values 0.96 | locus YIL073C, strain SPO22, hits give low values 1 | locus YIL125W, strain kgd1, hits give low values 0.976 | locus YIR030C, strain dcg1, hits give low values 0.982 | locus YJL092W, strain hpr5, hits give low values 1.01 | locus YJL095W, strain BCK1 (second series), hits give low values 1 | [18] 1.06 and 0.979 | locus YJL115W, strain asf1, hits give low values 1.02 | locus YJL129C, strain trk1, hits give low values 1.03 | locus YJL134W, strain LCB3, hits give low values 0.987 | locus YJL154C, strain vps35, hits give low values 1.01 | locus YJL164C, strain tpk1, hits give low values 1.01 | locus YJL166W, strain qcr8, hits give low values 1 | locus YJL168C, strain set2, hits give low values 0.994 | locus YJL187C, strain SWE1 (second series), hits give low values 1.04 | locus YJR043C, strain POL32, hits give low values 0.971 | [19] 0.896 | locus YKL009W, strain mrt4, hits give low values 0.977 | locus YKL068W, hits give low values 0.987 | locus YKL085W, strain MDH1 (second series), hits give low values 1 | locus YKL085W, strain MDH1, hits give low values 1 | locus YKL160W, strain elf1, hits give low values 1.02 | locus YKL190W, strain CNB1, hits give low values 0.997 | locus YKR001C, strain vps1, hits give low values 0.992 | locus YKR026C, strain gcn3, hits give low values 1.01 | locus YKR091W, strain srl3, hits give low values 1.01 | locus YLL001W, strain dnm1, hits give low values 1.02 | locus YLL026W, hits give low values 1.01 | locus YLL041C, strain sdh2, hits give low values 1.02 | locus YLR027C, strain aat2, hits give low values 1.01 | locus YLR039C, strain RIC1, hits give low values 0.972 | locus YLR058C, strain SHM2, hits give low values 0.993 | locus YLR102C, strain apc9, hits give low values 0.991 | [20] 0.998 | locus YLR221C, strain rsa3, hits give low values 1.01 | locus YLR258W, strain gsy2, hits give low values 1.01 | locus YLR262C, strain YPT6 (second series), hits give low values 1.01 | locus YLR262C, strain YPT6, hits give low values 0.927 | locus YLR268W, strain sec22, hits give low values 0.993 | locus YLR320W, strain mms22, hits give low values 1.01 | locus YLR330W, strain CHS5, hits give low values 0.984 | locus YLR342W, strain FKS1 (second series), hits give low values 0.959 | locus YLR342W, strain FKS1, hits give low values 1.01 | locus YLR357W, strain rsc2, hits give low values 1.01 | locus YLR370C, strain arc18, hits give low values 1.03 | locus YLR371W, strain rom2, hits give low values 0.972 | locus YLR384C, strain iki3, hits give low values 1.02 | locus YLR418C, strain cdc73, hits give low values 0.985 | locus YML016C, strain PPZ1, hits give low values 0.993 | locus YML032C, strain rad52, hits give low values 0.983 | locus YML120C, strain ndi1, hits give low values 1.01 | locus YML124C, strain tub3, hits give low values 0.995 | locus YMR058W, strain fet3, hits give low values 1.02 | locus YMR078C, strain ctf18, hits give low values 0.972 | locus YMR125W, strain sto1, hits give low values 1.02 | locus YMR129W, hits give low values 1 | locus YMR205C, strain PFK2, hits give low values 0.993 | locus YMR223W, strain ubp8, hits give low values 0.983 | locus YMR231W, strain pep5, hits give low values 1.01 | [15] 1.02 | locus YNL067W, strain RPL9B, hits give low values 1.04 | locus YNL071W, strain lat1, hits give low values 1.01 | [21] 0.934 | locus YNL209W, strain ssb2, hits give low values 0.998 | locus YNL233W, strain BNI4, hits give low values 1.05 | locus YNL248C, strain rpa49, hits give low values 0.994 | locus YNL250W, strain rad50, hits give low values 0.982 | locus YNL271C, strain bni1, hits give low values 0.971 | locus YNL298W, strain CLA4, hits give low values 0.986 | locus YNL307C, strain MCK1, hits give low values 0.983 | locus YNL322C, strain KRE1 (second series), hits give low values 1.01 | locus YNR049C, strain mso1, hits give low values 1.01 | locus YNR052C, strain pop2, hits give low values 0.988 | locus YOL006C, strain TOP1, hits give low values 1.12 | locus YOL012C, strain htz1 1.31 | locus YOL147C, strain pex11, hits give low values 0.988 | locus YOR001W, strain rrp6, hits give low values 0.988 | locus YOR061W, strain CKA2, hits give low values 0.977 | locus YOR069W, strain VPS5, hits give low values 0.992 | locus YOR070C, strain gyp1, hits give low values 1 | locus YOR080W, strain dia2, hits give low values 1.01 | locus YOR083W, strain WHI5, hits give low values 1 | locus YOR106W, strain vam3, hits give low values 0.938 | locus YOR136W, strain idh2, hits give low values 0.996 | locus YOR144C, strain elg1, hits give low values 0.971 | locus YOR184W, strain ser1, hits give low values 0.992 | [22] 0.989 | locus YOR265W, strain rbl2, hits give low values 0.996 | locus YOR270C, strain vph1, hits give low values 0.948 | locus YOR290C, strain snf2, hits give low values 1.02 | locus YOR316C, strain cot1, hits give low values 0.985 | locus YPL051W, strain arl3, hits give low values 0.995 | locus YPL078C, strain atp4, hits give low values 1.02 | locus YPL106C, strain sse1, hits give low values 1.04 | locus YPL240C, strain hsp82, hits give low values 1.01 | [23] 0.995 | locus YPR119W, strain clb2, hits give low values 0.988 | locus YPR141C, strain kar3, hits give low values 0.982 | locus YPR163C, strain tif3, hits give low values 0.97 | locus YPR167C, strain met16, hits give low values 0.983 | strain wtn01, hits give low values 0.995
